An excerpt weighted towards active compounds, which were near 9.3% of everything screened.
VACV Venus inh: inhibitors of vaccinia virus (Venus reporter); Vaccinia virus Venus reporter expression, fluorescence; Potency, µM (doses to about 36.5 µM), for inactives: at the highest dose activity change, negative = inhibition, hits mostly inhibitors; 330,000 tested, 0.46% active; AID 720580; calls by dose curve; tested in A549 cells; also: potency is read from the fitted curve at half-maximal effect; nearly all actives have a fitted effect of over 30% in size
FMDV inh: antivirals against foot and mouth disease virus; FMDV antiviral cell-based qHTS; Potency, µM (titrated, usually from 57.9 µM), inactives show at the highest dose activity change, negative = inhibition, usual class: inhibitors; 410,000 tested, 1.2% active; AID 1159524; calls by dose curve; tested in HEK293T cells; also: read-out not given here; potency is read from the fitted curve at half-maximal effect; nearly all actives have a fitted effect of over 45% in size
HCMV inh: blocks human cytomegalovirus replication | HFF cells, HCMV-luciferase reporter, 72 h; active compounds read low | activity change, negative = inhibition, % at 57.5 µM | 410,000 tested, 4.5% active | AID 1259415; in the data active = activity change below about -60%; inconclusive = no clear call, values can overlap the other calls; inactive = above about -39%
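Inhibition of viral replication was scored as loss of reporter luminescence in HFFs infected with HCMV-luciferase (MOI 1 PFU/cell) for 72 h; compounds tested at 2 doses, normalized to buffer and Salinomycin controls.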
Sm TGR block: S. mansoni TGR enzyme inhibition. purified TGR, DTNB reduction, TNB absorbance 405 nm. Potency, µM (highest dose often 114 µM), for the others: at the top dose activity change, negative = inhibition, hits mostly inhibitors. 360,000 tested, 3% active. AID 485364; also: potency is read from the fitted curve at half-maximal effect; nearly all actives have a fitted effect of over 60% in size
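First, TGR (20 nM dispensed) and NADPH were mixed with compound. Second, a 15 min room-temperature incubation followed. Third, further NADPH and then DTNB were added to start the reaction. Finally, TNB absorbance was monitored kinetically.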
Vaccinia mCherry: vaccinia inhibition (mCherry reporter); 310,000 tested, 0.63% active; Potency, µM (top dose mostly 36.5 µM), for the others: at the highest dose activity change, negative = inhibition, actives largely listed as inhibitors; Vaccinia virus mCherry reporter infection, fluorescence; calls by dose curve; tested in A549 cells; also: potency is read from the fitted curve at half-maximal effect; nearly all actives have a fitted effect of over 35% in size
HCV inh: blocks hepatitis C virus; 340,000 tested, 3.4% active; AID 651820; Potency, µM (top dose mostly 41.8 µM), inactives show at the highest dose activity change, negative = inhibition, usual class: inhibitors; Huh7.5.1 HCVcc-Cre infection, luciferase reporter, 44 h; also: potency is read from the fitted curve at half-maximal effect
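Seed cells (1,000/well) for 4 h; treat with compound and infect with HCVcc-Cre, moi about 0.5. Incubate 44 h, then detect luciferase activity.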
Starred values were filed as active, the others as inactive; i = inactive; ? = inconclusive; · = no result given; [ ] = remark or other dose. Unless noted, calls follow the shape of the dose curve; as a rule, active = well fitted curve in the direction sought with a large enough effect; inconclusive = small, poorly fitted or top-dose-only effect, or another doubt; inactive = no such curve, though single readings can be large; an effect the other way counts as inactive or inconclusive. % is scaled to controls: 0 for no effect and ±100 for the full control effect.

SMILES	VACV Venus inh	FMDV inh	HCMV inh	Sm TGR block	Vaccinia mCherry	HCV inh
CCC(C)OC(=O)C1=C(C)NC2=C(C(=O)C(C(=O)OC)C(C)C2)C1c1ccc(N(C)C)cc1 (configuration not stated)	·	36%	29	1%	·	?
CN(C(=O)c1cccc(NC(=O)Cc2ccc(NC(=O)C3CCCN(C(=O)C4CCCCC4)C3)cc2)c1)C1CCCCC1 (configuration not stated)	?	?	-30	·	-26%	24%[8.37 µM]
Cc1cccc(OCC(=O)NCCc2nc3ccccc3[nH]2)c1C	-10%	-29%	7	9%	-11%	·
CC1(C)COC(/C=C/c2cccc([N+](=O)[O-])c2)=N1	?	25µM*	-95*	2%	11µM*	?
O=S(=O)(c1ccc2ccccc2c1)N(CC(O)COCc1ccco1)c1ccccc1 (configuration not stated)	·	-19%	-18	0%	·	-19%
CCOc1ccc2cc(C#N)c(SCC(=O)N3CCOCC3)nc2c1	·	27%	35	2%	·	?
C/C(=N\NC(=O)c1nnn(-c2nonc2N)c1CN1CCc2ccccc21)c1ccccc1O	·	5%	-98*	3%	·	?
Cc1cccc2c1-c1sc(C(=O)N3CCN(c4cccc(Cl)c4)CC3)cc1CO2	-2%	-12%	-8	9%	-7%	·
CC(C)Cc1ccc(C(C)NC(=O)c2ccc(=O)[nH]c2)cc1 (configuration not stated)	-21%	-28%	?	-5%	-15%	-23%
COc1ccc(-c2cn3c(C)c(C(=O)Nc4ccncc4)sc3n2)cc1	2%	?	-36	-23%	-15%	4.5µM*
CC(C)(C)OC(=O)N(Cc1ccccc1)Cc1cccc(OCc2cccc(NC(=O)C3CC3)c2)c1	?	?	?	·	-7%	1.3µM*
COc1ccc(N2C(=O)CN(Cc3ccc(OC)c(OC)c3)C2=S)cc1	-5%	-21%	-81*	3%	i	?
CCOc1ccccc1C(=O)Nc1cc2c(cc1N1CCOCC1)n(C)c(=O)n2C	-8%	-20%	-112*	-8%	-9%	·
Cc1ccc(CNC(=O)CSc2c3c(nc4ccc(Cl)cc24)CCCC3)cc1	-22%	-12%	-17	0%	-20%	·
C(=C\n1nnc2ccccc21)/c1ccc[nH]1	-5%	40%	-8	25µM*	?	18%
COc1ccc2c(c1)O/C(=C\c1ccco1)C2=O	-10%[7.34 µM]	56%	29	7.9µM*	?	2%
COc1cccc(-c2nn(C)c3sc(C(=O)NCc4ccc5c(c4)OCO5)cc23)c1	?	-17%	-26	-5%	?	14µM*
COc1ccc(OC)c(-c2cc(C(=O)N/N=C(\C)c3cccnc3)c3ccccc3n2)c1	-12%	-12%	-16	-16%	?	-11%
Cc1ccc(S(=O)(=O)CCC(=O)OCC(=O)NC(=O)c2ccccc2)cc1	-4%	-16%	-15	-1%	i	17%
CSc1cccc(Nc2cc(C(=O)NCCCN(Cc3ccccc3)C(C)C)c3ccccc3n2)c1	-25%	?	-104*	16%	?	·
CC(=O)c1ccc(S(=O)(=O)N2CCN(C(=O)c3ccc(N)c([N+](=O)[O-])c3)CC2)cc1	-7%	6%	3	9%	-17%	-17%
CSc1cccc(NC(=O)/C=C/c2ccccc2)c1	·	37%	15	2%	·	?
Cc1ccc(-c2csc3nnc(SCc4csc(C)n4)n23)cc1	·	-23%	-10	5%	·	-8%
C/C(=N/Nc1ccnc2cc(Cl)ccc12)c1ccc(N)cc1	?	29%	-32	-8%	8.9µM*	?
CCN(CC)N=O	-10%	-16%	5	-19%	-14%	0%
SMILES	VACV Venus inh	FMDV inh	HCMV inh	Sm TGR block	Vaccinia mCherry	HCV inh
O=C(Nc1ccc(Cl)cc1)c1nc[nH]c1C(=O)NCc1ccccc1	?	-27%	-74*	2%	?	?
Cc1ccc(NC(=O)c2nc(S(=O)(=O)Cc3ccccc3)ncc2Cl)cc1	?	28µM*	-98*	3.2µM*	-23%	?
Cc1cccc(-n2c(SCc3cc(=O)n4c(C)cccc4n3)nc3[nH]ncc3c2=O)c1	·	·	·	23%	·	11%
Cc1ccc(C)c(N2C(=O)N(Cc3ccccc3C)c3ccccc3S2(=O)=O)c1	-12%	?	-32	0%	0%	·
Cc1cccc(N(C)C(=O)CCS(=O)(=O)c2cccc3nonc23)c1	-11%	-6%	-66*	?	-13%	-7%
O=C(NC(=S)Nc1ccc(N2CCOCC2)cc1)c1cccc(Cl)c1Cl	-7%	-4%	41	-28%	?	4%
CC(C)CC1NC(=O)c2cc3ccccc3cc2-n2c1nc1ccc(Cl)cc1c2=O (configuration not stated)	-24%	?	-14	·	-18%	·
Cc1cc(C)c(C#N)c(OCC2CCCO2)n1 (configuration not stated)	5%	-18%	?	·	5%	·
CCc1ccc(NC(=O)CSc2nnc(-c3ccccc3)n2CC)cc1	-24%	·	·	·	-11%	·
CN1/C(=C\C(=O)COC(=O)C2COc3ccccc3O2)C(C)(C)c2ccccc21 (configuration not stated)	5%	-10%	·	2%	-8%	2%
CCOC(=O)CSC(=S)NC(=O)c1ccc(OC)cc1	-18%	-16%	-87*	8.9µM*	i	20%
CC(C)=CCc1cc([C@@H]2COc3c(ccc4c3C=CC(C)(C)O4)C2)c(O)cc1O	?	?	-106*	·	?	?
Nc1nnc(SCC(=O)NC2CCCCC2)n1-c1ccccc1	-9%	-10%	92	11%	-7%	13%
Cc1c(Br)c(C(=O)NNC(=O)c2ccc(C(C)(C)C)cc2)nn1C	·	28%	-61*	15%	·	-11%
CC(C)c1ccc(C2c3c(-c4ccccc4O)n[nH]c3C(=O)N2CCc2ccccc2)cc1 (configuration not stated)	?	-7%	-100*	11%	-3%	·
CC12CCC(C/C1=N/OC(=O)c1cccc([N+](=O)[O-])c1)C2(C)C (configuration not stated)	·	-20%	-65*	-17%	·	2%
CCOC(=O)c1cc(NC(=O)Nc2cc(C)ccn2)c(C)nc1C	-10%	-6%	-65*	-3%	-19%	-16%
COc1cccc(C(C)NC(=O)c2c(F)cccc2Cl)c1 (configuration not stated)	-2%	1%	21	1%	i	32%
Oc1ccc2c3c1O[C@H]1c4[nH]c5ccccc5c4C[C@@]4(O)C(C2)N(CC2CC2)CC[C@]314	·	·	·	18µM*	·	·
Cc1cc(C)n(-c2nc3c(c(=O)[nH]c(=O)n3C)n2Cc2ccccc2)n1	0%	-22%	27	0%	-11%	2µM*
O=C(/C=C/c1c(Cl)cccc1Cl)Nc1ccncc1	·	11%	-40	-3%	·	-20%
Cc1ccc(C(=O)Nc2cc([N+](=O)[O-])ccc2F)s1	-14%	29%	3	3%	-14%	15%
CCC[C@H]1[C@@H](NS(=O)(=O)c2ccc(C)cc2)CC[C@@]23CCCN2C(=O)CCC[C@@H]13	·	·	-103*	·	·	·
